Bioassay records deposited in PubChem BioAssay by National Center for Advancing Translational Sciences (NCATS).
Tau fibril FP = inhibitors of human tau fibril formation. P10636. K18 P301L tau heparin fibrillization, Alexa594 FP, 6 h. Potency, µM (top dose mostly 57.7 µM), inactives show at the highest dose activity, negative = inhibition, actives largely listed as inhibitors. 0.39% of 280,000 active; further: potency means the concentration at half of the fitted maximal effect; nearly all actives have a fitted effect of over 55% in size
Target sequence (P10636 561-689 P618L limits assumed): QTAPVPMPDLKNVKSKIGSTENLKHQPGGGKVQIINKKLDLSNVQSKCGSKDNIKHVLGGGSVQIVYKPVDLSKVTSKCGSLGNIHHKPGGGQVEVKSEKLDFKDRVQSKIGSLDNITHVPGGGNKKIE
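Read-out: fluorescence polarization of Alexa 594-labeled tau (0.24 uM), 555 nm excitation, 632 nm emission. Mixtures held 15 uM unlabeled K18 P301L, compound and 20 uM heparin, pH 7 acetate buffer, incubated 6 hr at 37 C.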
Sfp inh = Sfp phosphopantetheinyl transferase inhibition; Q9F4F7; Biochemical Sfp PPTase activity, qHTS; Potency, µM, inactives show largest response in the series, negative = inhibition, actives largely listed as inhibitors; 3.5% of 310,000 active; AID 1490;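 further: the enzyme is Sfp with the accession as filed and its product quenches rhodamine fluorescence; potency means the concentration at half of the fitted maximal effect; 0% = enzyme reaction without inhibitor and -100% = no enzyme wells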
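Sfp 15 nM + cpd, 15 min RT; start w/ rhodamine-CoA 5 uM, BHQ-2-YbbR 12.5 uM (final); 50 mM Hepes pH 7.6, 10 mM MgCl2, 0.01% NP-40, 0.01% BSA; read 525/598 nm at 0 and 30 min.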
Coupling enz = counter-screen for Giardia aldolase inhibitors: coupling enzyme system | activity change, negative = inhibition, % at 58.2 µM, hits read low | 0.67% of 290,000 active | coupling enzyme system counterscreen, AmpLite Red fluorescence | AID 2472; in the data active means activity change below about -30%
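Activity here indicates interference with the coupling reaction, not aldolase inhibition. Compounds at 57.5 uM final met coupling enzymes for 10 min at RT; substrate and AmpLite Red detection followed, with a 525/598 nm fluorescence read after 20 min.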
Tau fluor cs = counter-screen for tau fibril formation inhibitors; AID 1463; tau K18 P301L Alexa594 fluorescence, heparin fibrillization; Potency, µM (titrated, usually from 57.7 µM), without a hit: at the highest dose activity change, negative = decrease; 0.93% of 280,000 active; further: potency means the concentration at half of the fitted maximal effect; nearly all actives have a fitted effect of over 55% in size
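Human K18 P301L tau (15 uM unlabeled plus 0.24 uM Alexa 594-labeled, final) in 100 mM sodium acetate pH 7 was mixed with compound and 20 uM heparin and incubated 6 hr at 37 C.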
Tau ThT inhib = tau fibrillization inhibition (ThT binding). P10636. recombinant tau K18 P301L (four-repeat tau fragment), heparin-induced fibrillization, ThT fluorescence. 2.1% of 270,000 active. AID 1460. Potency, µM (doses to about 57.4 µM), for inactives: at the highest dose activity, negative = inhibition, actives largely listed as inhibitors; further: potency means the concentration at half of the fitted maximal effect; nearly all actives have a fitted effect of over 55% in size
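Aggregation was driven by heparin (20 uM final) acting on recombinant tau […] bearing P301L in 100 mM sodium acetate pH 7; fibrils were detected with Thioflavin T.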
The depositor's hits bear a star; ? = inconclusive; . = no result shown; [ ] = remark or other dose. Sampled rows, rich in hits. Any-hit rate of the full collection: about 5.2%. Unless noted, the call rests on the fitted dose curve; in most records, active means well fitted curve in the direction sought with a large enough effect; inconclusive means small, poorly fitted or top-dose-only effect, or another doubt; inactive means no such curve, though single readings can be large; an effect the other way counts as inactive or inconclusive. Unless noted, on the % scale 0 is the no-effect control and ±100 the full control effect.

SMILES	Tau fibril FP	Sfp inh	Coupling enz	Tau fluor cs	Tau ThT inhib
CC1CC=CC2C1C(=O)N(Cc1ccccc1)C2c1ccc2ccccc2c1 (stereo not drawn)	.	?	1.3	.	.
COC(=O)c1cc(-c2ccc(C)o2)nc2ccccc12	10.0%	11.2µM*	-2.8	4.7%	-15.8%
COC(=O)C1=C(C)NC2=C(C(=O)c3ccccc32)C1c1cccc(OC)c1 (stereo not drawn)	11.6%	11.1%	0.1	-11.8%	.
COCCNC(=O)Cn1cc(C(=S)N2CCOCC2)c2ccccc21	-2.8%	31.6µM*	2.9	6.1%	2.9%
CCN(CC)S(=O)(=O)c1cc([N+](=O)[O-])ccc1NNC(=O)Nc1ccc(F)cc1	7.0%	44.7µM*	-3.2	?	-14.4%
COc1cccc(-n2cn[nH]c2=S)c1	-3.4%	21.7%	2.7	-8.7%	-8.7%
COc1ccc(NC(=O)CSc2nc(-c3ccc(OC)cc3)[nH]c2-c2ccc(F)cc2)cc1	-9.1%	.	.	?	-9.5%
COc1ccc(-c2nc(SCC(=O)NC3CCCC3)c(-c3ccc(C)cc3)[nH]2)cc1OC	?	.	.	17.8µM*[quencher]	?
COC(=O)C1=C(O)/C(=C\c2cc(C)n(-c3ccc(F)cc3)c2C)N=C1C	0.1%	?	-29.8	-23.0%	?
CC(C)(C)c1ccc(/C([O-])=C(/C(=S)NCc2ccco2)[n+]2ccccc2)cc1	-1.6%	50.1µM*	-30.4*	-24.2%	?
COc1ccc(-n2c(CN3CCN(c4ccccc4)CC3)nc3ccc([N+](=O)[O-])cc3c2=O)c(OC)c1	.	-18.3%	-4.0	.	.
CCOC(=O)c1ccc(NC(=O)c2nc[nH]c2C(=O)N[C@@H](Cc2ccccc2)C(=O)OC(C)(C)C)cc1	?	26.9%	-3.7	?	?
O=C(Cn1c(=O)n(-c2ccccc2)c(=O)c2c3c(sc21)CCC3)c1ccc(Br)cc1	-6.6%	.	.	2.2%	7.4%
CC(C)(C)NC(=O)NC(=O)COC(=O)c1cccc(NS(=O)(=O)c2ccc(F)c(F)c2)c1	2.1%	18.9%	-2.6	-23.0%	-2.9%
O=S(=O)(Nc1ccc(O)c(Sc2nc3ccccc3s2)c1)c1ccc(F)cc1	8.0%	2.7%	-0.2	?	-15.0%
O=c1cc(-c2ccccc2Cl)oc2c(NS(=O)(=O)c3cc(Cl)cc(Cl)c3O)ccc(O)c12	31.6µM*	-16.6%	7.4	?	22.4µM*
CCOCCCNC(=O)NC(CCC(C)C)c1c(-n2cccc2)sc2c1CCN(C)C2 (stereo not drawn)	-1.8%	.	.	0.6%	1.0%
Brc1ccc(N/N=C(/N=Nc2nn[nH]n2)c2ccccc2)cc1	?	-96.0%	-16.3	8.91µM*[quencher]	4.47µM*
CCC(=O)N(Cc1ccco1)c1nc(C(=O)Nc2ccc(Cl)cc2)c(C)s1	-2.4%	20µM*	-2.0	-22.7%	-6.5%
C1=CC2CC1CC2CN1CCN(c2ccccc2)CC1 (stereo not drawn)	4.1%	-9.9%	1.3	-7.9%	-22.8%
COc1ccc(NC(=O)c2ccc3c(c2)NC(=O)CS3)cc1S(=O)(=O)Nc1ccc(Br)cc1	28.2µM*	17.8µM*	-0.4	?	0.8%
COc1ccc(NC(=S)NNC(=O)CNc2ccc(Cl)cc2)cc1	?	79.4µM*	11.3	-5.8%	-17.3%
COc1ccc(OC)c(CNS(=O)(=O)c2ccc3c(c2)oc(=O)n3C)c1	5.5%	.	.	3.5%	5.7%
CC(=O)Oc1oc(-c2ccccc2)nc1C=Nc1ccc(N(C)C)cc1	-13.3%	5.6%	0.7	?	14.1µM*
CCn1c(=O)c2cc(C(=O)NCCc3cccc(C)c3)sc2c2ccccc21	-13.3%	.	.	-9.2%	-8.3%
SMILES	Tau fibril FP	Sfp inh	Coupling enz	Tau fluor cs	Tau ThT inhib
CCc1ccc(N=c2c([N+](=O)[O-])nn(-c3ccc4c(c3)OCCO4)n2O)cc1	11.3%	-14.3%	-4.9	?	11.2µM*
Cc1ccccc1CCNC(=O)c1cc2cc(S(=O)(=O)N3CCCCC3)ccc2n1C	-1.6%	.	.	-6.7%	3.3%
Cc1ccc(NC(=O)c2ccc(F)c(S(=O)(=O)NCCc3ccccc3)c2)cc1F	25.1µM*	.	.	7.08µM*[quencher]	9.9%
C=CCNC(=S)NCc1cccnc1	-11.5%	79.4µM*	-1.0	-3.1%	-3.3%
Cc1ccc(NC(=O)Cn2c(CCC(=O)O)ccc2-c2cccs2)cc1Cl	9.3%	39.8µM*	8.9	-16.6%	?
CCOC(=O)NC1(NCC(C)C)Oc2ccccc2O1	-14.7%	79.4µM*	-12.1	?	?
